Measurements from paper PMC7862700, “An all-to-all approach to the identification of sequence-specific readers for epigenetic DNA modifications on cytosine”.

Legend:
Assay in all cases: DAPPL (digital affinity profiling via proximity ligation, sequencing); 10 mM Tris-HCl pH 7.5, 50 mM NaCl, 1 mM DTT, 4% glycerol, room temperature, 30 min; GST-TFs on glutathione beads, 16-mer random dsDNA library, 0.1% formaldehyde crosslink after washing; high values mean tight binding
Conditions in all cases: protein: recombinant; tags: N-terminal GST; dsDNA, one strand shown
[1] = molecular target: T1, FLI1 (Homo sapiens, UniProt Q01543 1-452)
T1 sequence: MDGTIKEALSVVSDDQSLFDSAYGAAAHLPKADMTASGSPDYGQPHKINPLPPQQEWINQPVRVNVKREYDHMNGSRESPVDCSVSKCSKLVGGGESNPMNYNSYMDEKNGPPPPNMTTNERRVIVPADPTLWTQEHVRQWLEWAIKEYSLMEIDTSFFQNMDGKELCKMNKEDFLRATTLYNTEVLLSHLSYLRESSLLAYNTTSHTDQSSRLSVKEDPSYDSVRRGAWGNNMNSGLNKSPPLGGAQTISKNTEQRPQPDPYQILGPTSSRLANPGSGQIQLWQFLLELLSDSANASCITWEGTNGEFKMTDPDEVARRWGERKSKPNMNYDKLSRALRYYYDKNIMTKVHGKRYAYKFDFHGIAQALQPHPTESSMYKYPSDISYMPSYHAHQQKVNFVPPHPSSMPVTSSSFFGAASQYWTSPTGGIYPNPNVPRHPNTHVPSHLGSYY
Procedure, shortened: (§1)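 Human transcription factors were made in yeast as GST fusions, captured on glutathione beads and barcoded with DNA. With a tag-only sample included, the pool was incubated with 200 nmole of a random double-stranded 16-mer DNA library in Tris/NaCl/DTT/glycerol buffer at room temperature for 30 min, then crosslinked with 0.1% formaldehyde after washing, ligated by proximity, amplified and sequenced. For binding signal, each hexamer's read frequency for a factor is divided by its frequency for the tag-only sample.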

[2] = molecular target: T2, ELK1 (Homo sapiens, UniProt P19419 1-428)
T2 sequence: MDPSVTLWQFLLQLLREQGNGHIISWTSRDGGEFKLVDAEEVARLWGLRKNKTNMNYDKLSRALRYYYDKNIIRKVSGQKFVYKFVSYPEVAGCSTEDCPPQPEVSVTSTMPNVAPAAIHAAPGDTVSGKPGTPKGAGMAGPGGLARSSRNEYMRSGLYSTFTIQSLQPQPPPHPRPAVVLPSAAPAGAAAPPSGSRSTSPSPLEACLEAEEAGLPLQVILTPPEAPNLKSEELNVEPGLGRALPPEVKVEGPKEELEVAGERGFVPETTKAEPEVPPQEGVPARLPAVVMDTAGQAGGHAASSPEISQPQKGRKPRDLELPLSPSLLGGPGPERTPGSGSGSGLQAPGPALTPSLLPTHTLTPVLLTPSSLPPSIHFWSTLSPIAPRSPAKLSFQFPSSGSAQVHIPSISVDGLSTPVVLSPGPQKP
Procedure, shortened: as §1

[3] = molecular target: T3, GABPA (Homo sapiens, UniProt Q06546 1-454)
T3 sequence: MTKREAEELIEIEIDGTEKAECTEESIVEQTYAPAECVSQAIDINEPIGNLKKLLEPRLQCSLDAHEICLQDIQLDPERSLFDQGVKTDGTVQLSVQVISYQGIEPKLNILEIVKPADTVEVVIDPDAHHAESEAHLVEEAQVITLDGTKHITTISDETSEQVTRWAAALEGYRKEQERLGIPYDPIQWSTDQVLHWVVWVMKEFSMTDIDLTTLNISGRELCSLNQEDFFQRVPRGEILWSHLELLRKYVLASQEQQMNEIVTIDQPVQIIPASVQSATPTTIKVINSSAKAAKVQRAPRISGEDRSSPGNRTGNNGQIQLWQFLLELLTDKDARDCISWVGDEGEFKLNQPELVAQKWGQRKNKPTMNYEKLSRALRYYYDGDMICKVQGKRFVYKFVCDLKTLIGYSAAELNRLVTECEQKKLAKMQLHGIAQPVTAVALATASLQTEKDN
Procedure, shortened: as §1

[4] = molecular target: T4, ERG (Homo sapiens, UniProt P11308 1-479)
T4 sequence: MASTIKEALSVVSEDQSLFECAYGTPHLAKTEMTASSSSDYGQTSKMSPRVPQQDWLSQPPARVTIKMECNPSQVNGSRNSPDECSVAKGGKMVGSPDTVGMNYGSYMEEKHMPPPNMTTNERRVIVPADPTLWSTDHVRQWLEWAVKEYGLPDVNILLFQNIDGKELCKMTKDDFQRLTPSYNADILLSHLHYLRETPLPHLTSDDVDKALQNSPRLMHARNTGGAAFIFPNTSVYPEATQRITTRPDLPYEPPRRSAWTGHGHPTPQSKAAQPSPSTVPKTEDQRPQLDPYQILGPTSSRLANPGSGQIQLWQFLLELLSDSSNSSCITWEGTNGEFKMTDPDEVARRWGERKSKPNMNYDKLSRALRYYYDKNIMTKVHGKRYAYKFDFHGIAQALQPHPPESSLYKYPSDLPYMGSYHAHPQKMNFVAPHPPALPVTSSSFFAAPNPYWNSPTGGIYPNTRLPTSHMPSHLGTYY
Procedure, shortened: as §1

[5] = molecular target: ELF1 (Homo sapiens, UniProt P32519 1-619)
Sequence of ELF1 (P32519 whole entry): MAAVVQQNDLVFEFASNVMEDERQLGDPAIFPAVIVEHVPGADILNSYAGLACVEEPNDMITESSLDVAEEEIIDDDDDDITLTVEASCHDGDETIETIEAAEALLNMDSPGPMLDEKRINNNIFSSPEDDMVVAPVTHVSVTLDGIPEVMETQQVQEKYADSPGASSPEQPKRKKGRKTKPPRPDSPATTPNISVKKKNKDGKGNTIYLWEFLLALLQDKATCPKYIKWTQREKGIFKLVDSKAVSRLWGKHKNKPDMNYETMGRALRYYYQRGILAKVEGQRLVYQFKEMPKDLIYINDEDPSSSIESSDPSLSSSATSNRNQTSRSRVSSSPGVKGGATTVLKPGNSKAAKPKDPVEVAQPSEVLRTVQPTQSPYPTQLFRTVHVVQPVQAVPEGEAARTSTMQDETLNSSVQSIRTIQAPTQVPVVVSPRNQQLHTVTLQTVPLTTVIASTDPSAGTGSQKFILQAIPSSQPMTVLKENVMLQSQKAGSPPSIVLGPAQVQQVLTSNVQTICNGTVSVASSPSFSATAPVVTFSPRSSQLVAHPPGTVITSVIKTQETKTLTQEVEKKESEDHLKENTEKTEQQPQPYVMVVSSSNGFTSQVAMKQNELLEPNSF
Procedure, shortened: as §1

[6] = molecular target: T5, EHF (Homo sapiens, UniProt Q9NZC4 1-300)
T5 sequence: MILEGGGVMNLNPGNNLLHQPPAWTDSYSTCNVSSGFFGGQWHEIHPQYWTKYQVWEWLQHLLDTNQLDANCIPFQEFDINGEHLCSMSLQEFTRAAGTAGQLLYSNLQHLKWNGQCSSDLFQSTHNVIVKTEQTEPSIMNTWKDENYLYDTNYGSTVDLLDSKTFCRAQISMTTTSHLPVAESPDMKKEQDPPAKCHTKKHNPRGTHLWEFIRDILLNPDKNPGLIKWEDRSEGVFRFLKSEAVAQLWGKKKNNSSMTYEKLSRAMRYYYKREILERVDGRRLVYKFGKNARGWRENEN
Procedure, shortened: as §1

[7] = molecular target: SPI1 (Homo sapiens, UniProt P17947 1-270)
Procedure, shortened: as §1

[8] = molecular target: SPIB (Homo sapiens, UniProt Q01892 1-262)
Sequence of SPIB (Q01892 whole entry): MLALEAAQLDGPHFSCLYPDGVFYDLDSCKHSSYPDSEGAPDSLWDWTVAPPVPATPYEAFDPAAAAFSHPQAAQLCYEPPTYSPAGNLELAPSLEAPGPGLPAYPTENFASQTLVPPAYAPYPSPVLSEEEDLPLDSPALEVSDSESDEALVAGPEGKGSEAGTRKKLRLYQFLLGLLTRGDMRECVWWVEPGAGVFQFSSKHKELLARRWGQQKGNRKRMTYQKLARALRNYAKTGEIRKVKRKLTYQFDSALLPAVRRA
Procedure, shortened: as §1

[9] = molecular target: T6, ELK3 (Homo sapiens, UniProt P41970 1-407)
T6 sequence: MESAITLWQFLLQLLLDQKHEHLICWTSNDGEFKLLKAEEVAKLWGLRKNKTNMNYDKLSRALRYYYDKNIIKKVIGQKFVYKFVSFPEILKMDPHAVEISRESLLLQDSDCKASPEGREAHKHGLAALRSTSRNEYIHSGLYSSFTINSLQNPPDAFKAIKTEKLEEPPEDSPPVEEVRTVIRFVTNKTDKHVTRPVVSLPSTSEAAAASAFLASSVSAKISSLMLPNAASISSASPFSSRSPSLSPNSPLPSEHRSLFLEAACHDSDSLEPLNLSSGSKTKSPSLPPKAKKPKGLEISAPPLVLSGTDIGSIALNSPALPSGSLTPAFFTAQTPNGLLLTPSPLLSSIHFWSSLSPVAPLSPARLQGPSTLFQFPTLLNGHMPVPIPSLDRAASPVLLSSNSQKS
Procedure, shortened: as §1

Row | Sequence | binding signal [1] | binding signal [2] | binding signal [3] | binding signal [4] | binding signal [5] | binding signal [6] | binding signal [7] | binding signal [8] | binding signal [9]
1 | CTTCGT | 1.34 fold enrichment (6-mer frequency, TF over GST control) | 1.45 fold enrichment (6-mer frequency, TF over GST control) | 1.38 fold enrichment (6-mer frequency, TF over GST control) | 1.3 fold enrichment (6-mer frequency, TF over GST control) | 1.3 fold enrichment (6-mer frequency, TF over GST control) | 1.36 fold enrichment (6-mer frequency, TF over GST control) | 1.39 fold enrichment (6-mer frequency, TF over GST control) | 1.32 fold enrichment (6-mer frequency, TF over GST control) | 1.4 fold enrichment (6-mer frequency, TF over GST control)
2 | GAAAAT | 1.16 fold enrichment (6-mer frequency, TF over GST control) | 1.07 fold enrichment (6-mer frequency, TF over GST control) | 1.16 fold enrichment (6-mer frequency, TF over GST control) | 1.07 fold enrichment (6-mer frequency, TF over GST control) | 1.04 fold enrichment (6-mer frequency, TF over GST control) | 1.14 fold enrichment (6-mer frequency, TF over GST control) | 1.14 fold enrichment (6-mer frequency, TF over GST control) | 1.18 fold enrichment (6-mer frequency, TF over GST control) | 1.04 fold enrichment (6-mer frequency, TF over GST control)
3 | AAACCA | 1.13 fold enrichment (6-mer frequency, TF over GST control) | 1.11 fold enrichment (6-mer frequency, TF over GST control) | 1.14 fold enrichment (6-mer frequency, TF over GST control) | 1.19 fold enrichment (6-mer frequency, TF over GST control) | 1.18 fold enrichment (6-mer frequency, TF over GST control) | 1.17 fold enrichment (6-mer frequency, TF over GST control) | 1.07 fold enrichment (6-mer frequency, TF over GST control) | 1.16 fold enrichment (6-mer frequency, TF over GST control) | 1.18 fold enrichment (6-mer frequency, TF over GST control)
4 | TTCAGC | 1.27 fold enrichment (6-mer frequency, TF over GST control) | 1.2 fold enrichment (6-mer frequency, TF over GST control) | 1.26 fold enrichment (6-mer frequency, TF over GST control) | 1.24 fold enrichment (6-mer frequency, TF over GST control) | 1.23 fold enrichment (6-mer frequency, TF over GST control) | 1.25 fold enrichment (6-mer frequency, TF over GST control) | 1.18 fold enrichment (6-mer frequency, TF over GST control) | 1.18 fold enrichment (6-mer frequency, TF over GST control) | 1.27 fold enrichment (6-mer frequency, TF over GST control)
5 | TTATGT | 1.3 fold enrichment (6-mer frequency, TF over GST control) | 1.3 fold enrichment (6-mer frequency, TF over GST control) | 1.27 fold enrichment (6-mer frequency, TF over GST control) | 1.31 fold enrichment (6-mer frequency, TF over GST control) | 1.24 fold enrichment (6-mer frequency, TF over GST control) | 1.28 fold enrichment (6-mer frequency, TF over GST control) | 1.31 fold enrichment (6-mer frequency, TF over GST control) | 1.32 fold enrichment (6-mer frequency, TF over GST control) | 1.22 fold enrichment (6-mer frequency, TF over GST control)
6 | ATCCGC | 1.82 fold enrichment (6-mer frequency, TF over GST control) | 1.86 fold enrichment (6-mer frequency, TF over GST control) | 1.57 fold enrichment (6-mer frequency, TF over GST control) | 1.93 fold enrichment (6-mer frequency, TF over GST control) | 1.76 fold enrichment (6-mer frequency, TF over GST control) | 1.82 fold enrichment (6-mer frequency, TF over GST control) | 1.74 fold enrichment (6-mer frequency, TF over GST control) | 1.82 fold enrichment (6-mer frequency, TF over GST control) | 2.04 fold enrichment (6-mer frequency, TF over GST control)
7 | ATTCGC | 1.18 fold enrichment (6-mer frequency, TF over GST control) | 1.15 fold enrichment (6-mer frequency, TF over GST control) | 1.25 fold enrichment (6-mer frequency, TF over GST control) | 1.25 fold enrichment (6-mer frequency, TF over GST control) | 1.15 fold enrichment (6-mer frequency, TF over GST control) | 1.18 fold enrichment (6-mer frequency, TF over GST control) | 1.21 fold enrichment (6-mer frequency, TF over GST control) | 1.33 fold enrichment (6-mer frequency, TF over GST control) | 1.06 fold enrichment (6-mer frequency, TF over GST control)
8 | GATATA | 1.12 fold enrichment (6-mer frequency, TF over GST control) | 1.06 fold enrichment (6-mer frequency, TF over GST control) | 1.15 fold enrichment (6-mer frequency, TF over GST control) | 1.13 fold enrichment (6-mer frequency, TF over GST control) | 1.09 fold enrichment (6-mer frequency, TF over GST control) | 1.18 fold enrichment (6-mer frequency, TF over GST control) | 1.09 fold enrichment (6-mer frequency, TF over GST control) | 1.06 fold enrichment (6-mer frequency, TF over GST control) | 1.17 fold enrichment (6-mer frequency, TF over GST control)
